Assay outcomes (PubChem BioAssay)
The entries come from a sample that favours hits as a whole.
Shiga inhibitor: Shiga toxin inhibition. 9.2% of 290,000 active. AID 2315. Vero cells, Shiga toxin protein synthesis inhibition reporter. inhibition, % at 38.7 µM; in the data active means inhibition mostly above about 28%, no sharp cut-off; inactive means mostly below about 43%; further: 0% is about no effect
Vaccinia mCherry: inhibitors of vaccinia virus infection (mCherry reporter signal) | Vaccinia virus mCherry reporter infection, fluorescence | Potency, µM (series often up to 36.5 µM), for inactives: at the top dose activity change, negative = inhibition, hits mostly inhibitors | 0.63% of 310,000 active | AID 720579; calls by dose curve; tested in A549 cells; further: potency means the concentration at half of the fitted maximal effect; on the % scale 0 is the no-effect control and ±100 the full control effect; nearly all actives have a fitted effect of over 35% in size
Lassa entry inh: Lassa virus entry inhibition | Potency, µM (highest dose often 37.9 µM), inactives show at the top dose activity change, negative = inhibition, usual class: inhibitors | Lassa virus pseudotype entry inhibition, cell reporter | 1.2% of 300,000 active; calls by dose curve; tested in HEK293 cells; further: potency means the concentration at half of the fitted maximal effect; on the % scale 0 is the no-effect control and ±100 the full control effect; nearly all actives have a fitted effect of over 50% in size
Marburg entry inh: inhibitors of Marburg virus binding or cell entry | Marburg virus pseudotyped entry inhibition, cell reporter | Potency, µM (highest dose often 37.8 µM), for the others: at the highest dose activity change, negative = inhibition, usual class: inhibitors | 1.8% of 300,000 active | AID 540276; calls by dose curve; tested in HEK293 cells; further: potency means the concentration at half of the fitted maximal effect; on the % scale 0 is the no-effect control and ±100 the full control effect
Cycloheximide cs: affects cycloheximide protein synthesis inhibition readout, counter-screen; max response, %; 12% of 300,000 active; cell reporter, cycloheximide protein synthesis inhibition counterscreen; in the data active means max response mostly above about 13%, no sharp cut-off; inactive means mostly below about 14%; further: read at 38.3 µM for the half of the compounds with a filed dose; 0% is about no effect
Vaccinia Venus: inhibitors of vaccinia virus (Venus reporter). AID 720580. 0.46% of 330,000 active. Potency, µM (doses to about 36.5 µM), for the others: top-dose activity change, negative = inhibition, actives largely listed as inhibitors. Vaccinia virus Venus reporter expression, fluorescence; calls by dose curve; tested in A549 cells; further: potency means the concentration at half of the fitted maximal effect; on the % scale 0 is the no-effect control and ±100 the full control effect; nearly all actives have a fitted effect of over 30% in size
Starred values were filed as active, the others as inactive; i = inactive; ? = inconclusive; · = not tested or not shown; [ ] = another dose, or the depositor's remark.

SMILES	Shiga inhibitor	Vaccinia mCherry	Lassa entry inh	Marburg entry inh	Cycloheximide cs	Vaccinia Venus
Fc1ccc(-c2nnc(NC3=NCCCCC3)o2)cc1	-9.1	·	1µM*	?	19.0	-26.1%
CCC(C)NC(=O)COc1ccc(OCc2ccccc2)cc1 (stereo not drawn)	-7.8	-0.8%	·	·	12.2*	-12.7%
Cc1ccc(Nc2nc(-c3sc(N)nc3C)cs2)cc1	45.6*	·	·	·	39.7*	·
Cc1cc(Cl)ccc1OCC(=O)O[C@@H](C)C(=O)N(C)C	·	·	·	3.6%	·	·
O=C(NCC(=O)N1CCN(Cc2c(F)cccc2Cl)CC1)c1cccs1	·	i	·	·	·	-13.8%
O=C1C=C(c2cccc(Br)c2)C[C@@H](c2ccc(Cl)cc2)C1	·	-7.8%	·	·	·	-16.9%
O=C(Nc1ccc(OCC(F)(F)C(F)F)c(C(F)(F)F)c1)c1ccc(Cl)cc1	·	?	?	15.8µM*	·	?
CC(C)c1onc(C(=O)NC(C)c2ccccc2)c1[N+](=O)[O-] (stereo not drawn)	-3.5	-0.1%	·	·	9.2	-23.2%
CC1=C(C(=O)N(C)C)C(c2ccc(N3CCOCC3)cc2)NC(=O)N1 (stereo not drawn)	23.5	·	·	·	9.1	·
COc1ccc(CCN(C)C(=O)C2CCN(Cc3cccc(OC)c3OC)CC2)cc1OC	-12.9	i	-6.3%	-14.7%	12.0	-2.9%
CCCCCN(C(=O)CCC(=O)OCc1ccc(Cl)cc1Cl)c1c(N)n(CCCC)c(=O)[nH]c1=O	·	-9.2%	?	2.51µM*	·	-20.4%
O=C(O)c1cc(C2CC2)nn1-c1ccccc1	-9.6	·	0.5%	-4.4%	-1.3	·
COCC1CCN(C(=O)c2ccc3oc(CCCc4ccccc4)nc3c2)C1 (stereo not drawn)	39.3	-20.9%	4.9%	-16.1%	28.7*	?
COc1ccc(C(=O)C(CCC(CNC(C)(C)C)C(=O)c2ccc(OC)cc2)CNC(C)(C)C)cc1 (stereo not drawn)	-12.9	12.6µM*	3.98µM*	2.06µM*	-4.6	11.2µM*
O=C(O)c1cccc(N2C(=O)C3CC=CCC3C2=O)c1 (stereo not drawn)	2.6	i	13.1%	7.5%	0.3	0.2%
Cc1cn([C@H]2C[C@H](O)[C@@H](CNC(=O)c3ccccn3)O2)c(=O)[nH]c1=O	·	-9.9%	·	·	·	5.6%
Cc1ccc(S(=O)(=O)NCc2ccc(C(=O)NCCc3cccc(C)c3)cc2)cc1	·	-5.4%	-2.2%[46.1 µM]	·	·	-9.7%
C/C(=N\NC(=O)c1nn(C)c(C)c1Br)c1ccc(NC(=O)C2CCCC2)cc1	107.2*	·	·	·	40.6*	·
O=C1Nc2ccccc2Nc2ccccc21	-4.9	i	?	-6.8%	-3.2	-0.3%
c1ccc(-c2nnc(CN3CCN(c4ccccn4)CC3)o2)cc1	·	2.0%	-0.1%[46.1 µM]	15.7%[46.1 µM]	·	8.0%
CC(c1nccs1)N(C)C(=O)c1cn(Cc2cccc3ccccc23)nn1 (stereo not drawn)	123.2*	·	·	·	40.3*	·
O=c1c2ccccc2sc2ccc(NCCCN3CCOCC3)cc12	·	-5.4%	·	·	·	-2.3%
O=[N+]([O-])c1ccccc1OC/C(=N\O)c1ccccc1	41.0*	-3.4%	4.9%[46.1 µM]	?	14.8*	-11.3%
Cc1ccc(NC(=O)N2CCc3ccccc3C2)cc1	57.8*	-25.1%	48.1%[14.3 µM]	?	48.0*	-22.3%
COc1ccc(NC(=O)c2oc3ccccc3c2NC(=O)c2ccco2)c(OC)c1	16.3	·	-6.5%	-1.2%	10.7*	·
SMILES	Shiga inhibitor	Vaccinia mCherry	Lassa entry inh	Marburg entry inh	Cycloheximide cs	Vaccinia Venus
Cc1cc(C(=O)CSc2nc3ccccc3c(=O)[nH]2)c(C)n1C	132.5*	-21.4%	4.1%	?	33.7*	-12.0%
Cc1nc2ccccc2nc(C)c1=NOCc1cccc(F)c1	-12.0	i	2.82µM*	?	-5.7	?
c1ccc(-c2nc3c4ccccc4ccn3c2CN2CCOCC2)cc1	64.2*	·	·	·	48.5*	·
CC(C)CNC(=O)c1ccc(Cl)c(NC(=O)COc2ccccc2)c1	-1.1	·	·	·	-1.5	·
COc1ccc(S(=O)(=O)Nc2cccc(-c3ccc(N4CCCC4)nn3)c2)cc1OC	·	-19.8%	-28.1%[46.1 µM]	·	·	-15.9%
C[C@H]1CN([C@@H](C)CO)C(=O)CCCn2nncc2CO[C@H]1CN(C)S(=O)(=O)c1ccc(F)cc1	·	-15.0%	·	·	·	-7.7%
O=C(NCc1cn(-c2ccccc2)nc1-c1ccccc1)c1cc([N+](=O)[O-])cc([N+](=O)[O-])c1	-16.4	·	22.0%	-1.7%[46.1 µM]	1.0	-10.7%
COc1ccc(-c2cc(C(=O)OCC(=O)N(C)C3CCS(=O)(=O)C3)c3ccccc3n2)cc1OC (stereo not drawn)	52.3	-11.5%	?	?	16.9*	?
CCc1ccc2c(c1)C(c1ccncc1)=NNC(c1ccccc1)=N2	57.6	i	·	·	21.3	-24.6%
COc1nc(Nc2ccc(O)cc2)nc(OC(C(F)(F)F)C(F)(F)F)n1	-9.4	·	?	9.3%	-2.7	·
C/C(=N\Nc1ccc([N+](=O)[O-])cc1)c1ccc2c(c1)OCO2	80.5*	-29.7%	-0.5%[46.1 µM]	?	30.0*	-23.2%
CCc1nc2ccc(C(=O)NCc3ccccc3OC)cn2c1N(CC)Cc1cccc(Br)c1	·	8.9%	·	·	·	-8.5%
COc1ccc(C2=C(C)C(N3CCC(C(=O)NCc4ccc(C)o4)CC3)=NS2(=O)=O)cc1	·	-8.1%	-2.9%[46.1 µM]	·	·	-11.1%
Cc1ccc(OCc2cc(C(=O)N3CCC(C(O)C(C)C)CC3)no2)cc1C (stereo not drawn)	51.5*	·	·	·	24.5*	·
COc1ccccc1C1CN(Cc2cccc(C)n2)Cc2ccccc2O1 (stereo not drawn)	·	-19.4%	·	·	·	-6.5%
CC(C)c1ccc(NC(=O)CCNS(=O)(=O)c2ccc3[nH]c(=O)oc3c2)cc1	-14.1	·	·	·	-3.4	·
O=C(Nc1nccs1)C1Cc2ccccc2CN1S(=O)(=O)c1ccc(F)cc1 (stereo not drawn)	94.1*	·	?	?	48.2*	·
O=C(NCc1ccccc1C(F)(F)F)C12CN(Cc3ccccc3)CC1C(c1ccc([N+](=O)[O-])cc1)=NO2 (stereo not drawn)	40.6	-11.2%	·	·	18.2*	2.1%
O=C(COc1ccccc1)Nc1cccc(-c2nnc(-c3ccccc3)o2)c1	71.5*	-23.0%	-21.9%	18.8%[46.1 µM]	19.7*	-7.4%
Cc1ccc(N=C2NC(=O)/C(=C/c3cccn3C)S2)c(C)c1	21.4	-24.0%	?	?	6.3	-6.9%
Cc1cccc(N/C=C(\[N+](=O)[O-])S(=O)(=O)c2ccccc2)c1C	-1.9	i	-0.5%[46.1 µM]	-3.9%[46.1 µM]	2.3	-7.6%
Cc1ccc(S(=O)(=O)O/N=C2\CCCc3ccccc32)cc1	-5.0	-8.4%	-5.2%	-9.5%	-5.3	-9.1%
COc1ccccc1N1CCN(C(=O)c2ccc3c(c2)N(Cc2ccccc2)C(=O)c2ccccc2S3(=O)=O)CC1	·	-15.1%	-22.8%[46.1 µM]	8.91µM*	·	-14.2%
Cc1nc(S/C(=C/c2ccc(-c3cc(Cl)ccc3C)o2)C(=O)O)n[nH]1	102.5*	·	·	·	28.9*	·
CCN(CC)S(=O)(=O)c1ccc(OC)c(NC(=S)Nc2cccc(C)c2C)c1	-13.8	-8.0%	-5.0%	2.8%	24.0*	-4.9%
CCOC(=O)c1c(C)[nH]c(C(=O)OCC(=O)c2ccccc2)c1C	·	-8.8%	?	?	·	-21.5%
c1ccc2c(c1)CSc1ccccc1C2C1=NCCN1 (stereo not drawn)	3.9	-5.8%	-15.9%	?	-3.3	-13.2%
CN(C(=O)c1ccc2c(Cl)c3c(nc2c1)CCC3)c1ccccc1	93.5*	-11.2%	-4.3%	3.6%	45.0*	-29.2%
Cc1ccccc1N1C(=O)C[C@@H](Sc2nnc(-c3ccccc3)o2)C1=O	·	·	·	9.3%	·	·
